Test results published in PubChem BioAssay.

The compounds below were run against Luciferin 4-monooxygenase (Photinus pyralis) (UniProt P08659) (assay: firefly luciferase enzyme inhibitors, primary screen, biochemical, luminescence, purified enzyme, 2006 set (AID 1141;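 further: cell-free assay with purified firefly luciferase at 100 ng per well in PBS; test concentration not given here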)). Details: SteadyGlo luminescence, 30 min, higher = more signal, called active from +8 up or from −8 down.
Sequence of Luciferin 4-monooxygenase (Photinus pyralis) (P08659 whole entry, looked up): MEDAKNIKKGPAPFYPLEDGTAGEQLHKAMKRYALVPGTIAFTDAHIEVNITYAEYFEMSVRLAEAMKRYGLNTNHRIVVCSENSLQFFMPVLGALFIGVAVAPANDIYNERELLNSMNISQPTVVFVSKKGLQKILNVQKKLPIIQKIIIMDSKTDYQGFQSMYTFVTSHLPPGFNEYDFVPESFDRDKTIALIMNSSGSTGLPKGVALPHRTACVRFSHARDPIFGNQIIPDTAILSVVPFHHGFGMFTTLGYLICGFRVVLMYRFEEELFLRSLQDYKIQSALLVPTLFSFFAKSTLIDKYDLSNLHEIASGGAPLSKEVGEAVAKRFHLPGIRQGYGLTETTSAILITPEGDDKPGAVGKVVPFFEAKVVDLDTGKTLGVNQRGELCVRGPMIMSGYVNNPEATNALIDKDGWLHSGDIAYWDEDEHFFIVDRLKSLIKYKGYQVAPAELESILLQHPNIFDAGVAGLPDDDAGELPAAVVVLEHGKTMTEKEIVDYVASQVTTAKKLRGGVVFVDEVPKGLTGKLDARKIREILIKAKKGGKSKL

z-score, inactive:
CC(C)C(=C=CC[C@@H](O)c1ccc(OCCO)cc1)CCO -0.426
CC#CCO[Si](C#CCCCCCC)(C(C)C)C(C)C 0.944
CN(C)CCCC[C@@H]1NC(=O)[C@H]2C[C@@H](C(=O)NCc3ccc(F)cc3)[C@@H](c3ccc(O)cc3)N2C1=O -1.23
CC(C)N1CC=CC23O[C@@H]4C=CCCOC(=O)C4[C@H]2C(=O)N(CCCCCO)[C@@H]3C1=O (stereo not given in full) 0.0137
COCCOC(=O)N1C(=O)[C@@]2(c3ccccc31)[C@H](C(=O)N1CCCCCCC1)[C@H]1C(=O)O[C@H](c3ccccc3)[C@H](c3ccccc3)N1[C@@H]2c1ccc(O)cc1 0.047
C#CCN([C@H](/C=C/C1CC1)[C@@H](O)Cc1ccccc1)[C@@H](Cc1ccccc1)C(=O)OC 0.778
COC(=O)[C@@]1(Cc2ccc(F)cc2)[C@H]2c3cc(C(=O)N(C)C)n(CCn4cc([N+](=O)[O-])nc4C)c3C[C@H]2CN1C(=O)c1ccccc1 0.984
CCOC(=O)C[C@H]1[C@H](OC(=O)Cc2ccc3c(c2)OCO3)[C@@H](NC(=O)c2ccccc2)c2cc(OCCCO)ccc2N1C(=O)Cc1ccc(OC)cc1 0.296
C[N+](C)(C)CCCC[C@@H]1NC(=O)[C@H]2C[C@@H](C(=O)NCCCCCNC(=O)CS)[C@@H](c3ccc(O)cc3)N2C1=O -1.2
CN1C(=O)[C@]2(CCS(=O)(=O)c3ccccc3)N=C(c3ccc(OCCCO)cc3)O[C@@H]2c2ccccc21 -1.76
O=C1O[C@@H](c2ccccc2)[C@@H](c2ccccc2)N2[C@@H](c3ccc(OCCO)cc3)[C@]3(C(=O)Nc4ccc(C#CCCO)cc43)[C@@H](C(=O)Nc3nc4ccccc4s3)[C@H]12 -0.7
COCCn1c(C(=O)N2CCCC2)cc2c1C[C@H]1CN(C(=O)c3ccccc3)[C@@](Cc3ccccc3)(C(=O)OC)[C@@H]21 2.58
CC(C)(C)N1CC=CC23O[C@@H]4/C=C\CCCOC(=O)C4[C@H]2C(=O)N(CCCCCCO)[C@@H]3C1=O (stereo not given in full) -0.854
CCCC[C@@H](O)C1=C(COC)Cn2c(=O)n(-c3ccccc3)c(=O)n2[C@H]1CO -1.65
COC(=O)[C@@H]1N=C(c2ccc(OCCCO)cc2)O[C@@H]1c1ccccc1CN=[N+]=[N-] -0.0813
CN1C=C(C(=O)OCCS(C)(=O)=O)C(C(=O)OCCS(C)(=O)=O)=CC(CCCO)=CC1c1ccc(CN2CCCC2)cc1 (stereo not given) -2.16
COCCOC(=O)N1C(=O)[C@@]2(c3ccccc31)[C@H](C(N)=O)[C@H]1C(=O)O[C@H](c3ccccc3)[C@H](c3ccccc3)N1[C@@H]2c1ccc(OCCO)cc1 0.346
CC(C)CNC(=O)[C@@H]1c2ccccc2C(=O)N(C(C)C)[C@H]1c1ccc(CO)cc1 -0.207
CC(C)c1ccc(NN2C(C(O)C(C)C)C=CC3C(=O)N(c4ccccc4)C(=O)C32)cc1 (stereo not given) -1.73
COCCOC(=O)N1C(=O)[C@@]2(c3cc(C#CCC(C(=O)OC)C(=O)OC)ccc31)[C@H](C(=O)N1CCCCCCC1)[C@H]1C(=O)O[C@H](c3ccccc3)[C@H](c3ccccc3)N1[C@@H]2c1ccccc1OCCO -0.694
O=C(NCCO)C1=C[C@H](Oc2ccccc2I)[C@@H](O)[C@H](NCc2ccc(F)cc2)C1 0.243
COC(=O)Cn1c(C(=O)N(C)C)cc2c1C[C@H]1CN(C(=O)c3ccccc3)[C@@](Cc3ccc(OC)cc3)(C(=O)OC)[C@@H]21 0.923
[N-]=[N+]=NCc1ccccc1C[C@]1(C(=O)NCc2ccccc2)N=C(c2ccc(OCCCO)cc2)O[C@H]1c1ccccc1CN=[N+]=[N-] -1.16
CC(=O)NCCCC[C@@H]1NC(=O)[C@H]2C[C@@H](C(=O)NCCCCCC[N+](C)(C)C)[C@@H](c3ccc(O)cc3)N2C1=O 0.512
[N-]=[N+]=NCc1ccccc1C[C@]1(C(=O)N2CCCCC2)N=C(c2ccc(OCCCO)cc2)O[C@H]1c1ccccc1 0.09
COc1ccc(CCNC(=O)[C@@]2(Sc3ccc(C)cc3)CC(=O)N(C(C)C)[C@@H]2c2ccc(CO)cc2)cc1 -0.424
COC(=O)C(CC#Cc1ccc2c(c1)[C@]1(C(=O)N2)[C@H](c2ccc(O)cc2)N2[C@H](c3ccccc3)[C@H](c3ccccc3)OC(=O)[C@H]2[C@@H]1C(=O)N1CCc2cc(OC)c(OC)cc2C1)C(=O)OC -0.0494
COc1ccccc1CN1C(=O)c2ccccc2[C@](Cc2ccccc2I)(C(=O)NCCCN(C)C)[C@@H]1c1ccc(CO)cc1 -0.644
CN1C(=O)C2C(C1=O)C1C=C(c3ccc(CO)cc3)C2C(c2cccs2)N1C (stereo not given) -0.836
NCCCC[C@@H]1NC(=O)[C@H]2C[C@@H](C(=O)NCc3ccc(F)cc3)[C@@H](c3cccc(OCCO)c3)N2C1=O -0.434
CC(C)(C)OC(=O)CC[C@]1(C(=O)N2CCOCC2)N=C(c2ccc(OCCCO)cc2)O[C@H]1c1ccccc1CN=[N+]=[N-] -1.15
CC(C)[C@@H](C(=O)O)n1cc(-c2ccccc2)nn1 0.131
NCCCC[C@@H]1NC(=O)[C@H]2C[C@@H](C(=O)NCc3ccc(F)cc3)[C@@H](c3ccc(O)cc3)N2C1=O 0.242
O=C1OCCC=C[C@H]2OC34C=CCN(c5ccc(Cl)cc5)C(=O)[C@H]3N(CCO)C(=O)[C@@H]4C12 (stereo not given in full) -0.381
O=C1O[C@@H](c2ccccc2)[C@@H](c2ccccc2)N2[C@@H](c3ccc(O)cc3)[C@]3(C(=O)Nc4ccc(C#CC5=CCCCC5)cc43)[C@@H](C(=O)N3CCCCCCC3)[C@H]12 -3.18
